From PubChem
Many of the other results were omitted from the sample, so hits are more common in it than they were.
NPR1 antag: antagonists of human natriuretic peptide receptor Npr1. P16066. HEK293 hNpr1 GloSensor cGMP, ANP-stimulated luminescence. Potency, µM (series often up to 46.3 µM), actives largely listed as inhibitors. 1.6% of 76,000 active; also: nearly all actives have a fitted effect of over 60% in size
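Compound pre-incubated 30 min at room temperature on GloSensor-loaded HEK293 cells stably carrying hNpr1 and the pGS-40F cGMP biosensor. Stimulation uses hNppA at 0.1 nM final; luminescence is taken at baseline and 20 min post-agonist.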
GPT2 inhibitor: inhibitors of human GPT2 alanine aminotransferase. Q8TD30. Recombinant GPT2, coupled pyruvate oxidase/HRP Amplex Red fluorescence. Potency, µM (highest dose often 57.7 µM), usual class: inhibitors. 0.25% of 100,000 active. AID 1671188; active = well fitted inhibition curve with a large enough effect; inconclusive = small, poorly fitted or top-dose-only effect; also: nearly all actives have a fitted effect of over 60% in size
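Fluorescence read-out: pyruvate from GPT2 turnover coupled to pyruvate oxidase, HRP and Amplex Red (0.2mM ThPP, 0.2U/mL PO and HRP, 50uM Amplex final). Substrates 250uM a-KG, 2mM L-alanine; enzyme 10ng/uL; 30 min RT.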
Npr1 antag conf: confirmation of human Npr1 natriuretic peptide receptor antagonists | Potency, µM (titrated, usually from 57.6 µM), most hits filed as inhibitors | HEK293 hNpr1 cGMP GloSensor luminescence, ANP-stimulated | shares compounds with NPR1 antag | 76% of 1,400 active | AID 1347044; also: nearly all actives have a fitted effect of over 70% in size
Npr2 selectivity: antagonizes human Npr2, subtype selectivity check; shares compounds with NPR1 antag; HEK293 hNpr2 GloSensor cGMP luminescence, CNP-stimulated; Potency, µM (titrated, usually from 57.6 µM), most hits filed as inhibitors; 67% of 1,400 active; also: nearly all actives have a fitted effect of over 70% in size
Target sequence (P20594 whole entry, looked up): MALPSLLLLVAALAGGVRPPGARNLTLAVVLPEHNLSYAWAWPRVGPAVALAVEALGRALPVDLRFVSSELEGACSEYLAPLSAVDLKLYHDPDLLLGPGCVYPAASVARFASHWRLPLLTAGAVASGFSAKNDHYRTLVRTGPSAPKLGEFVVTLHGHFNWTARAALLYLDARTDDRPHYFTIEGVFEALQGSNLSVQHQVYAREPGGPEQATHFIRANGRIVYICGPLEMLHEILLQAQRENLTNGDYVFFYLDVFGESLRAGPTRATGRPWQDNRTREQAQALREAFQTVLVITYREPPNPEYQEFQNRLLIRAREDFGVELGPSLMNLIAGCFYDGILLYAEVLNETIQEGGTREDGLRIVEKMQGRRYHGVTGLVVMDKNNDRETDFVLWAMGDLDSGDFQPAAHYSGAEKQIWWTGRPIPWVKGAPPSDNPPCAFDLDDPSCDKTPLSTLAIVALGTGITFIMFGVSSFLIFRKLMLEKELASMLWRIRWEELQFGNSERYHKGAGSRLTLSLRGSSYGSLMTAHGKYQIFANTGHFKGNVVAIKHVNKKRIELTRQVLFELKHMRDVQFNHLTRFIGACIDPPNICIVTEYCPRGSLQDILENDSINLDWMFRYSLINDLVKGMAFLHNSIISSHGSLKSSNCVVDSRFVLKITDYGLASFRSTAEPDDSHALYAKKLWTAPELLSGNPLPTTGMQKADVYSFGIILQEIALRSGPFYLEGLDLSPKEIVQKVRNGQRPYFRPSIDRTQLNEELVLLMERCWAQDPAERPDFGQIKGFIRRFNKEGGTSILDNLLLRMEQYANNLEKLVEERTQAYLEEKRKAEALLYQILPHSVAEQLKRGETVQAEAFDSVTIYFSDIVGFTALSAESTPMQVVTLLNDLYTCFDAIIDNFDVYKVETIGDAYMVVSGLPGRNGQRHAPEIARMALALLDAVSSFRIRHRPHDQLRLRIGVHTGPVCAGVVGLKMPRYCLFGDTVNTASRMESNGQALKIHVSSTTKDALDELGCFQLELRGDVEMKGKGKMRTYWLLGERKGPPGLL
FLuc inh counter: FLuc enzyme inhibition, Npr1 counter-screen; 0.7% of 1,400 active; shares compounds with NPR1 antag; Potency, µM (doses to about 57.6 µM), actives largely listed as inhibitors; purified FLuc enzyme, luminescence, Km substrate; active = well fitted inhibition curve with a large enough effect; inconclusive = small, poorly fitted or top-dose-only effect
GloSensor cGMP: reduces cGMP signal in GloSensor control cells; shares compounds with NPR1 antag; HEK293 GloSensor cGMP, SNP-stimulated, luminescence; Potency, µM (titrated, usually from 57.6 µM), most hits filed as inhibitors; 69% of 1,400 active; AID 1347051; also: nearly all actives have a fitted effect of over 70% in size
Each line names hits and unclear results; the compound was inactive in the other large screens (follow-up assays come after a bar, where shown). Unless noted, calls follow the shape of the full dose curve.

COc1ccc(S(=O)(=O)NC[C@H]2COCc3nc4cc(C)ccc4n32)cc1	NPR1 antag 15.8µM | Npr1 antag conf 31.4µM | Npr2 selectivity 31.4µM | FLuc inh counter inactive | GloSensor cGMP 22.2µM
Cc1noc(C)c1[S+](=O)([O-])N1CCc2nc(C(C)C)nc(-c3ccc(O)cc3)c2C1	none | Npr1 antag conf inactive | Npr2 selectivity inconclusive | FLuc inh counter inactive | GloSensor cGMP inactive
COc1cccc(CN2CCOC3(CCN([S+](=O)([O-])c4ccccc4C)CC3)C2=O)c1	none
CC1CCCC(C)N1C(=O)c1ccc2nc(-c3ccnc(Cl)c3)oc2c1 (stereo not drawn)	none (no result: NPR1 antag)
COc1ccc(OC)c(NC(=O)c2c(C)oc3ccn(Cc4cccc(F)c4)c(=O)c23)c1	none
CS(=O)(=O)N1CCOc2ccc(CCC(=O)NC3CCS(=O)(=O)C3)cc2C1 (stereo not drawn)	none
CN1C(=O)[C@@H]2C[C@@H](O)CN2C2(CN(Cc3cccc(F)c3)C2)C1=O	none
Cc1ccc(C(=O)N2CCC(c3n[nH]c(=O)n3Cc3ccc(F)cc3)CC2)c(C)c1	none
Cc1ccc2c(c1)N1C(=O)OC[C@@H]1CCN(C(=O)c1ccc(C#N)cc1)C2	none
COc1cccc(CN2CCOC3(CCN([S+](=O)([O-])c4ccccc4)CC3)C2=O)c1	none
CCc1noc(Cc2c(C)nn(-c3ccccc3)c2C)n1	none
COc1ccc(Cl)cc1NC(=O)Cn1c(N(C)Cc2ccccc2)nc(C)cc1=O	none
Cc1cccc(C(=O)N2C(C(=O)N3CCOCC3)COC23CCN(C(=O)CC(C)(C)C)CC3)c1 (stereo not drawn)	none
COc1ccc2[nH]c(=O)c(CCC(=O)N3CCN(CC(C)C)CC3)cc2c1	none
O=C(O)COc1ccc(-c2nccc3c2C(=O)N(Cc2c[nH]c4ccccc24)CC(CNC(=O)c2cccc(Cl)c2)O3)cc1 (stereo not drawn)	none
COc1ccc(-n2nc(C)c([C@@H]3C=C[C@@H](NC(=O)Nc4cccc(C#N)c4)C3)c2C)cc1	NPR1 antag inconclusive
CCCCn1c(=O)c(C(=O)NC2CC2)nc2cccnc21	none (no result: NPR1 antag)
Cc1cc(=O)n(CC(=O)Nc2ccc(Cl)cc2F)c(N(C)Cc2ccccc2)n1	NPR1 antag 12.6µM | Npr1 antag conf 24.3µM | Npr2 selectivity inconclusive | FLuc inh counter inactive | GloSensor cGMP inconclusive
Cn1ncc(N2CCC(CNC(=O)C3=Cc4ccccc4OC=C3)C2)cc1=O (stereo not drawn)	none
COc1ccccc1CC(=O)N1CCN(C(=O)c2nnn3c2COC(c2ccc(Cl)cc2)C3)CC1 (stereo not drawn)	NPR1 antag 10µM | Npr1 antag conf 12.2µM | Npr2 selectivity 15.3µM | FLuc inh counter inactive | GloSensor cGMP 10.9µM
COc1cccc(CN2CCOC3(CCN(Cc4ccc(C#N)cc4)CC3)C2=O)c1	NPR1 antag inconclusive | Npr1 antag conf 35.3µM | Npr2 selectivity 39.6µM | FLuc inh counter inactive | GloSensor cGMP 35.3µM
CCOC(=O)C1(Cc2ccc(OC)cc2)CCN(C(=O)c2cccc(Cl)c2)CC1	none
CCOC(=O)C1(Cc2ccc(Cl)cc2)CCN(C(=O)c2cc(C)oc2C)CC1	NPR1 antag 12.6µM | Npr1 antag conf 21.7µM | Npr2 selectivity 21.7µM | FLuc inh counter inactive | GloSensor cGMP 19.3µM
CC(=O)NC1(C)CN(Cc2ccc(-c3cccc(F)c3)s2)C1	none
Cc1cc(=O)n(CC(=O)Nc2ccc(F)c(Cl)c2)c(N(C)Cc2ccccc2)n1	NPR1 antag 11.2µM | Npr1 antag conf 24.3µM | Npr2 selectivity inconclusive | FLuc inh counter inactive | GloSensor cGMP 21.7µM
CC(=O)c1ccc(-c2nc(C3CCOC3)no2)s1 (stereo not drawn)	none
